# Screening results as filed in PubChem BioAssay.
# TGFb SMAD3 inh – qHTS for Inhibitors of TGF-b; HepG2 CAGA-GFP TGF-b/SMAD3 reporter, GFP fluorescence, 18 h; TGF-beta stimulated, 500 pg/mL final; Potency, µM (titrated, usually from 46.1 µM), for the others: at the highest dose activity, negative = inhibition, most hits filed as inhibitors; 1.2% of 410,000 active; AID 588855, 2011; further: potency means the concentration at half of the fitted maximal effect; on the % scale 0 is the no-effect control and ±100 the full control effect; nearly all actives have a fitted effect of over 65% in size
#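 HEPG2 CAGA-GFP, 1000 cells/well; 2 h settle, 37 C; cpd via pin tool; TGF-b 500 pg/mL final; 18 h, 37 C; GFP imaging ex488/em500-530; %Activity normalised to -TGF-b and +DMSO controls; CRC fit, curve class.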
# HepG2 viability – qHTS for Inhibitors of TGF-b: Cytotox Counterscreen; HepG2 CAGA-GFP viability, ATP luminescence, 18 h; AID 588856, 2011; Potency, µM (top dose mostly 46.1 µM), for the others: at the highest dose activity change, negative = cytotoxicity, actives largely listed as cytotoxic; 0.76% of 410,000 active; further: potency means the concentration at half of the fitted maximal effect
#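 HepG2 CAGA-GFP cells (1000/well, DMEM with 1% FBS) received compound, then TGF-beta at 500 pg/mL final, and were incubated 18 hours at 37 degrees C. Viability was read by CellTiter-Glo luminescence. Media-only wells were set as complete cell-killing and DMSO as no toxicity.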
# IL1B secr inh – qHTS for Inhibitors of Inflammasome Signaling: IL-1-beta AlphaLISA Primary Screen. 4.7% of 360,000 active. THP-1 LPS/ATP IL-1B secretion, AlphaLISA, 16 h; stronger effect = lower value. AID 743279, 2014. activity change, % at 57.5 µM; in the data active means activity change below about -50%; inconclusive means mostly about -30% to -49%; further: on the % scale 0 is the no-effect control and ±100 the full control effect
#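 THP-1 cells pretreated 1 hr with compounds (up to 57.5 uM final), then stimulated with LPS (250 ng/mL final) plus ATP (1.25 mM final); secreted IL-1B measured by AlphaLISA after 16 hr, decreased signal indicating inhibition.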
# TDP1 inh – qHTS Assay for Inhibitors of Tyrosyl-DNA Phosphodiesterase (TDP1) | Tyrosyl-DNA phosphodiesterase 1 (Homo sapiens), Q9NUW8 | recombinant TDP1, AlphaScreen DNA substrate cleavage | Potency, µM (top dose mostly 130 µM), for the others: top-dose activity change, negative = inhibition, hits mostly inhibitors | 0.28% of 350,000 active | AID 485290, 2010; further: potency means the concentration at half of the fitted maximal effect; on the % scale 0 is the no-effect control and ±100 the full control effect; nearly all actives have a fitted effect of over 40% in size
# Target sequence (Q9NUW8 whole entry, looked up): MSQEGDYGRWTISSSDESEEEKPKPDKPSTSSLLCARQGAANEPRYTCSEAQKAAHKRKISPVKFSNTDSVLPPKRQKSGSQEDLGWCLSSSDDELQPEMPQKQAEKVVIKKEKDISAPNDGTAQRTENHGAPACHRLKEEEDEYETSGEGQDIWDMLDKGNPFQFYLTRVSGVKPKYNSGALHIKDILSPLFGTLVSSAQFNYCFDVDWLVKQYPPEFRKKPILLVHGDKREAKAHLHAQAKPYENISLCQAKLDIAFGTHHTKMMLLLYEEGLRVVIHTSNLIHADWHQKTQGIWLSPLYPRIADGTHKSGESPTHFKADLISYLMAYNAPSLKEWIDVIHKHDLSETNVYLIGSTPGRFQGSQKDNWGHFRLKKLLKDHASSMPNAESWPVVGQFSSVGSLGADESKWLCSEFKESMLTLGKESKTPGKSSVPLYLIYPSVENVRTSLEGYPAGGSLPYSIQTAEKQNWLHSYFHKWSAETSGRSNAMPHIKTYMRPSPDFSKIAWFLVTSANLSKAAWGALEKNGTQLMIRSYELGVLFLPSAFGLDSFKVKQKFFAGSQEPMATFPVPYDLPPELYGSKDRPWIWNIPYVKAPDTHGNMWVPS
#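 Compounds were preincubated with Tdp1 (1 nM final) for 15 min at room temperature before substrate (15 nM final) started a 5 min reaction; beads (10 ug/ml final) were then added for 10 min before AlphaScreen detection.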
# TDP1 cell CPT – qHTS for Inhibitors of human tyrosyl-DNA phosphodiesterase 1 (TDP1): qHTS in cells in presence of CPT. chicken DT40 Tdp1-/-;hTDP1 cells + 20 nM CPT, ATP luminescence, 48 h. Potency, µM (doses to about 46.2 µM), inactives show at the highest dose activity change, negative = growth inhibition, usual class: inhibitors. 12% of 420,000 active. AID 686979, 2013; further: potency means the concentration at half of the fitted maximal effect; on the % scale 0 is the no-effect control and ±100 the full control effect; nearly all actives have a fitted effect of over 55% in size
#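 Chicken DT40 Tdp1-/- cells complemented with human TDP1, 400 cells/well, exposed to compounds plus 20 nM camptothecin for at least 48 h at 37 C; viability read as ATP content by CellTiter-Glo luminescence.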
# TDP1 cell noCPT – qHTS for Inhibitors of human tyrosyl-DNA phosphodiesterase 1 (TDP1): qHTS in cells in absence of CPT. DT40 Tdp1-/- hTDP1 cells, no CPT, ATP luminescence, 48 h. Potency, µM (series often up to 46.2 µM), without a hit: top-dose activity change, negative = growth inhibition, actives largely listed as inhibitors. 15% of 420,000 active. AID 686978, 2013; further: potency means the concentration at half of the fitted maximal effect; on the % scale 0 is the no-effect control and ±100 the full control effect; nearly all actives have a fitted effect of over 55% in size
#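 Growth of hTDP1-complemented DT40 Tdp1-knockout cells is measured by ATP luminescence after at least 48 hr compound exposure at 37 °C, with DMSO substituting for the 20 nM CPT used in the parallel screen.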
# Numbers without * were called inactive; i = inactive; ? = inconclusive; · = no result shown; [ ] = remark or other dose. Rows were chosen to be rich in hits. Some 18% of all compounds tested hit in one or more screens of this group. Unless noted, the call rests on the fitted dose curve; in most records, active means well fitted curve in the direction sought with a large enough effect; inconclusive means small, poorly fitted or top-dose-only effect, or another doubt; inactive means no such curve, though single readings can be large; an effect the other way counts as inactive or inconclusive.
SMILES,TGFb SMAD3 inh,HepG2 viability,IL1B secr inh,TDP1 inh,TDP1 cell CPT,TDP1 cell noCPT
CC1CCC2(CC1)NC(=O)N(CC(=O)Nc1ccc3[nH]c(=O)[nH]c3c1)C2=O (centres undefined),-15%,-15%,-1,-3%[0.505 µM],-13%,-19%
COc1ccc(CNCCCSc2ncccn2)cc1OC,9%,-9%,-8,·,1%,-18%
COc1cc(NC(=O)c2nn(-c3ccc(F)cc3)c(=O)n(C)c2=O)cc(OC)c1OC,4%,0%,·,3%,15µM*,10µM*
CCOC(=O)N1CCC(N(C(=O)Nc2ccc(Cl)c(Cl)c2)C(C)CC)CC1 (centres undefined),?,-26%,-85*,1%,23µM*,10µM*
O=S(=O)(Nc1ccc(-c2ccc(NS(=O)(=O)c3ccccc3)cc2)cc1)c1ccccc1,?,-32%,-4,·,?,23µM*
CCOc1ccc(CCN2C(=O)C(=O)N([C@@H](Cc3ccc(O)cc3)CN3CCC[C@H]3CN3C(=O)C(=O)NC[C@@H]3Cc3ccc(O)cc3)C[C@@H]2Cc2ccc(O)cc2)cc1,·,·,-1,·,4%,-6%
Cc1ccc(NC(=O)Cn2nc(-c3ccc(Cl)cc3)c3ccccc3c2=O)cc1,0%,6%,·,·,?,?
O=C(CCC1CCCCC1)NCCN1C2=NC[C@@H](Cc3ccccc3)N2C[C@H]1Cc1ccc(O)cc1,?,-62%,0,1%,16µM*,16µM*
O=c1c2ccccc2nc(SCc2ccc(F)cc2Cl)n1CCCN1CCOCC1,-2%,-5%,-22,·,?,16µM*
CCOc1cc(C(=O)NC(=S)Nc2ccc(Cl)c(C(=O)O)c2)cc(OCC)c1OCC,-26%,-30%,33,-5%,-1%,-5%
Cc1ccc(C(NC(=O)C2CCN(CCOc3ccc(Cl)cc3)CC2)c2ccccn2)cc1 (centres undefined),?,-67%,-70*,·,?,?
Cc1ccc(CSCCC(=O)N2CCN(c3ccc(F)cc3)CC2)cc1,?,-24%,·,5%,-9%,-21%
O=C(C[n+]1ccccc1)N/N=C/c1cc(Br)cc(Br)c1O,-26%,3%,85,·,8%,5%
COc1ccc(N2C(=O)/C(=C/c3ccc([N+](=O)[O-])cc3)N=C2C)cc1,?,4%,15,2%,-16%,?
CC[C@H]1OC(=O)[C@H](C)[C@@H](O[C@H]2C[C@@](C)(OC)[C@@H](O)[C@H](C)O2)[C@H](C)[C@@H](O[C@@H]2O[C@H](C)C[C@H](N(C)C)[C@H]2O)[C@](C)(O)C[C@@H](C)C(=NOCOCCOC)[C@H](C)[C@@H](O)[C@]1(C)O,8%,24%,-14,·,?,7.3µM*
Cc1ccc(S(=O)(=O)N2CCC(=O)c3ccccc32)cc1,11%,1%,-1,·,?,?
CCCC[n+]1c(-c2ccc(Cl)cc2Cl)csc1Nc1ccccc1,-7%,-12%,-14,2%,?,21µM*
COCCNC(=O)C1CCCN(C(=O)c2nc3ccccc3s2)CC1 (centres undefined),7%,3%,31,·,-10%,-24%
COc1ccc(C)cc1NC(=O)CSc1nc(=O)n(Cc2ccccn2)c2c1CCC2,8.9µM*,-32%,·,0%,?,21µM*
O=C(C[n+]1ccnc2ccccc21)c1ccc(Br)cc1,?,-35%,·,·,?,?
COc1cc(OC)c(NS(=O)(=O)c2c(C)[nH]c(=O)[nH]c2=O)cc1Cl,14%,4%,-3,·,0%,11%
Cc1ccccc1NC(=O)c1cc(S(=O)(=O)c2ccccc2)ccc1Cl,?,-10%,-19,6%,?,?
CC1=C(C(=O)N2CCN(c3cccc(C)c3C)CC2)C2(CCCCC2)OC1=O,·,-14%,·,2%,21µM*,21µM*
Oc1ccc(-c2csc(Nc3cccc4ccccc34)n2)cc1O,?,-39%,5,8%,0.92µM*,8.2µM*
CCOC(=O)c1c(NC(=O)CSc2ncccn2)sc2c1CC(C)(C)NC2(C)C,-15%,-11%,-57*,3%,-2%,-2%
SMILES,TGFb SMAD3 inh,HepG2 viability,IL1B secr inh,TDP1 inh,TDP1 cell CPT,TDP1 cell noCPT
Cc1sc2ncnc(Sc3nnnn3-c3ccc(Cl)cc3)c2c1C,-19%,-18%,-70*,1%,?,?
Cc1cc(C(C)(C)C)cc(C)c1CCNC(=O)c1ccc[n+]([O-])c1,4%,-13%,-5,-1%,-23%,?
CSCC[C@H](NC(=O)[C@H]1N2C(=O)c3ccccc3C2SC1(C)C)C(=O)NCc1ccncc1 (some centres undefined),19%,13%,-3,2%,-15%,9%
CC1(Cc2cccc(C(F)(F)F)c2)C(=O)Nc2c(Cl)cccc21 (centres undefined),-8%,-16%,10,·,?,?
Nc1ccccc1NC(=O)c1ccc(CNC(=O)OCc2cccnc2)cc1,·,·,·,10%,·,·
CC(CNC(=O)Cn1ccc(N)nc1=O)c1ccccc1 (centres undefined),-1%,-1%,-4,0%,-23%,8%
CCCc1nc(SCC(=O)Nc2nnc(CC)s2)c2c(=O)n(C)c(=O)n(C)c2n1,-5%,-5%,29,3%,6.5µM*,3.3µM*
CCCC(=O)NC(=S)Nc1ccc(S(=O)(=O)N2CCc3ccccc32)cc1,?,-10%,-23,·,?,21µM*
CC(C)n1nnnc1SCC(=O)N1N=C(c2cccs2)CC1c1cccs1 (centres undefined),-11%,-30%,-10,0%,-20%,?
O=C1C(c2c(O)[nH]c3ccccc23)=Nc2ccccc21,-18%,-6%,8,10%,-6%,1%
COC(=O)c1ccc(NC(=O)c2cc3cc(C)ccc3n2C)cc1,?,-17%,·,-4%,-26%,?
COc1cc2nc(N(CCCN(C)C)C(=O)c3ccc(S(=O)(=O)N(C)C4CCCCC4)cc3)sc2cc1OC,5%,-28%,-79*,·,?,16µM*
